Data on 35 molecules can be found in PubChem BioAssay.

The experiment concerns the target Calmodulin-1 (Homo sapiens) (UniProt P0DP23). Briefly: calcium-bound CALM1 binders on microarrays, profiling panel, artefact control for SMM control-protein annotation, biochemical, small-molecule microarray, Cy5-labelled CALM1, plus calcium (AID 1112).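 Note: score merges spot fluorescence with signal to noise from triplicate slides.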 As to conditions: Cy5-CALM1 binding fluorescence, higher = more signal.
On to `CS(=O)(=O)CCOC(=O)C1=CC(CCCO)=CC(c2ccc(CN3CCCC3)cc2)N(Cc2sc3ccccc3c2Cl)C=C1C(=O)OCCS(C)(=O)=O` (stereo not given), for which the composite z-score was determined as 0.91.
As for `CCOc1cc(C(O)C2C=CC3C(=O)NC(=O)C3N2Nc2ccc(Cl)cc2Cl)ccc1O` (stereo not given), the figure is -0.0008.
As for `Cc1cc(C)c(C(O)C2C=CC3C(=O)N(c4ccccc4)C(=O)C3N2Nc2ccccc2F)c(C)c1` (stereo not given), the figure is -0.0086; as for `CCOC(=O)C[C@H]1[C@H](OC(=O)Cc2ccc3c(c2)OCO3)[C@@H](NC(=O)c2ccc3ccccc3n2)c2cc(OCCCO)ccc2N1C(=O)c1ccccc1`, -0.564; as for `NCCCCCNC(=O)[C@@H]1C[C@@H]2C(=O)N[C@@H](CCCCN)C(=O)N2[C@@H]1c1ccc(O)cc1`, 0.325.
As for `O=C(C1N=C(c2ccc(OCCCO)cc2)N(c2ccccc2)O1)N1CCCCC1` (stereo not given), the figure is 0.867; as for `C=CCC(OC(C)=O)[C@@H]1[C@@H](N(Cc2ccc(-c3ccccc3)cc2)C(=O)c2ccc(-c3ccccc3)cc2)c2cc(OCCCO)ccc2N1C(=O)c1ccc2ccccc2c1` (stereo not given in full), 0.839.
In the case of `CCCC[C@@H](O)C1=C(COC)C[C@H]2C(=O)N(Cc3ccccc3)C(=O)[C@H]2[C@H]1CO`, the composite z-score was -0.359.
Regarding `COc1ccc(CCNC(=O)[C@@]2(Sc3ccc(C)cc3)CC(=O)N(Cc3ccccc3C(F)(F)F)[C@@H]2c2ccc(CO)cc2I)cc1`, the composite z-score was found to be 0.14.
For `CCC#CCN(Cc1ccccc1Br)[C@H](/C=C/C1CC1)[C@@H](O)Cc1ccccc1`, the composite z-score was -0.659.
As for `NCCCCCNC(=O)[C@H]1C[C@H]2C(=O)N3CCC[C@H]3C(=O)N2[C@H]1c1cccc(OCCO)c1`, the figure is 0.684; as for `CC(C)[Si](C#CCCCC#N)(O[C@H](c1ccccc1)c1cn(Cc2ccccc2)nn1)C(C)C`, -0.458; as for `CC(C)N1CC=CC23O[C@@H]4C=CCCOC(=O)C4[C@H]2C(=O)N(CCCO)[C@@H]3C1=O` (stereo not given in full), -0.694.
With `[N-]=[N+]=Nc1ccccc1C[C@]1(C(=O)NCC(O)CO)COC(c2ccc(OCCCO)cc2)=N1` (stereo not given in full) the figure was 0.37; with `COCC(=C=CC[C@H](O)c1ccc(CO)o1)CCO`, -0.249.
For the molecule `CC(C)C(CO)N1C(=O)[C@@H]2[C@H]3C(=O)OCC=C[C@H]3OC23C=CCN(c2ccc(Cl)cc2)C(=O)[C@@H]13` (stereo not given in full), the composite z-score is -0.499.
With `COc1ccc([Si](C)(C)[C@H]2[C@H](CC(=O)N3Cc4ccccc4C[C@H]3CO)O[C@@]3(C(=O)N(Cc4ccc(N5CCOC5=O)cc4)c4ccccc43)[C@@H]2C)cc1` the figure was -0.665; with `CCCC[C@@H](O)C1=C(COc2ccccc2)C[C@H]2C(=O)N(Cc3ccccc3)C(=O)[C@H]2[C@H]1CO`, -0.451; with `C[C@@H]1NC(=O)[C@@H](Cc2ccccc2)NC(=O)[C@@]23C(=O)N[C@@H](Cc4ccccc4)C2[C@H](C)[C@@]2(C)O[C@H]2C3/C=C/C/C=C\CNC1=O` (stereo not given in full), -1.16.
With `[N-]=[N+]=Nc1ccccc1C[C@]1(C(=O)NCCN2CCOCC2)COC(c2ccc(OCCCO)cc2)=N1` the figure was -0.553; with `CC(C)C(CO)N1C(=O)[C@@H]2C3C(=O)OCCC/C=C\[C@H]3OC23C=CCN(c2ccc4ccccc4c2)C(=O)[C@@H]13` (stereo not given in full), -0.132.
Take `C=C(/C(=C/C[C@H](OC(=O)c1ccncc1)c1ccc(CO)o1)c1cnc2ccccc2c1)C(C)C`: the composite z-score is -0.0351.
For `C=CCOC(=O)[C@@H]1[C@H]2C(=O)O[C@H](c3ccccc3)[C@H](c3ccccc3)N2[C@H](c2ccc(OCCOC(=O)[C@@H]3C[C@@H]4C(=O)N[C@@H](CCCC[N+](C)(C)C)C(=O)N4[C@@H]3c3ccc(O)cc3)cc2)[C@@]12C(=O)Nc1ccc(I)cc12`, the composite z-score is -0.521.
As for `CCCCC(O)C1C=CC2C(=O)N(C)C(=O)C2N1N(c1ccccc1)c1ccccc1` (stereo not given), the figure is 0.766.
As for `CCCC=C(CCC)[C@@H](NC(=O)c1cccs1)c1ccc(C(=O)OC)cc1`, the figure is -0.276; as for `Cc1ccccc1C(O)C1C=CC2C(=O)NC(=O)C2N1Nc1ccccn1` (stereo not given), -0.206; as for `C=CCNC(=O)[C@@H]1[C@H]2C(=O)O[C@H](c3ccccc3)[C@H](c3ccccc3)N2[C@H](c2ccccc2OCCO)[C@@]12C(=O)N(C(=O)OCCOC)c1ccc(C#CC3(O)CCCCCC3)cc12`, 0.212.
As for `CCCNC(=O)[C@@H]1c2ccccc2C(=O)N(Cc2ccc(OC(F)(F)F)cc2)[C@H]1c1ccc(CO)cc1`, the figure is 0.237; as for `CCCNC(=O)[C@@]1(C)c2ccccc2C(=O)N(c2ccc(C)cn2)[C@H]1c1ccc(CO)cc1`, -0.524.
As for `COc1cc2c(cc1O)C(c1ccc(CN3CCCC3)cc1)N(Cc1cc3c(cc1Br)OCO3)CC2` (stereo not given), the composite z-score came to 0.91.
Regarding `CCOC(=O)C[C@H]1[C@H](OC(=O)Cc2ccc3c(c2)OCO3)[C@@H](NC(=O)C2CCCCC2)c2cc(OCCCO)ccc2N1C(=O)c1ccccc1`, the composite z-score is 0.389.
As to `O=C(NCc1ccc(F)cc1)[C@H]1C[C@H]2C(=O)NCC(=O)N2[C@H]1c1ccc(O)cc1`, the composite z-score came to 0.0871.
As for `CN(C)c1ccc(C(O)C2C=CC3C(=O)NC(=O)C3N2Nc2ccccn2)cc1` (stereo not given), the figure is -0.733; as for `COc1ccc([Si](C)(C)[C@@H]2[C@@H](CC(=O)N(CCO)Cc3ccccc3)O[C@]3(C(=O)N(Cc4cccc(N5CCCCC5=O)c4)c4ccccc43)[C@H]2C)cc1`, 0.645; as for `CCOC(=O)C[C@H]1[C@H](OC(=O)c2ccc(C(=O)c3ccccc3)cc2)[C@@H](NC(=O)C2CCCCC2)c2cc(OCCCO)ccc2N1C(=O)c1ccc2ccccc2n1`, -0.102.
